Screens from PubChem BioAssay.
Shown are actives, neighbours in structure and some others; about 11% of the full set was active somewhere.
VACV mCherry inh = inhibitors of vaccinia virus infection (mCherry reporter signal) | AID 720579 | 310,000 compounds, 0.63% hits | Vaccinia virus mCherry reporter infection, fluorescence | Potency, µM (series often up to 36.5 µM), for inactives: at the top dose activity change, negative = inhibition, actives largely listed as inhibitors; calls by dose curve; tested in A549 cells; further: on the % scale 0 is the no-effect control and ±100 the full control effect; nearly all actives have a fitted effect of over 35% in size
HCV inh = HCV inhibition; AID 651820; Huh7.5.1 HCVcc-Cre infection, luciferase reporter, 44 h; Potency, µM (titrated, usually from 41.8 µM), without a hit: top-dose activity change, negative = inhibition, hits mostly inhibitors; 340,000 compounds, 3.4% hits; further: on the % scale 0 is the no-effect control and ±100 the full control effect
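Antiviral activity was scored by luciferase reporter output from cells infected with HCVcc-Cre (~0.5 moi) in presence of compound, 44 h infection period, cells seeded 1,000/well 4 h prior.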
NS1 inh = blocks influenza NS1 protein function; 270,000 compounds, 0.4% hits; AID 2326; Potency, µM (titrated, usually from 46.1 µM), without a hit: top-dose activity, positive = more growth; calls by dose curve; further: actives are rising curves; nearly all actives have a fitted effect of over 50% in size
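OD600 was taken as the measure of yeast growth restored by compound in an NS1-expressing S. cerevisiae strain. Cells had been washed out of glucose medium and diluted 1:100 into galactose -URA medium, pH 6.0.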
Pf growth 96h = inhibits malaria parasite growth, 96 h; Potency, µM (series often up to 28.7 µM), for inactives: at the top dose activity change, negative = inhibition, actives largely listed as inhibitors; 320,000 compounds, 6.9% hits; P. falciparum luciferase reporter growth, 96 h; further: on the % scale 0 is the no-effect control and ±100 the full control effect
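Erythrocytes infected with luciferase-expressing P. falciparum were dispensed at 2% hematocrit and 0.05% parasitemia (final), then incubated with compounds 96 hours at 37 C in 5% CO2. Luminescence after detection reagent addition reported growth.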
Pf growth 48h = P. falciparum growth inhibition at 48 hours (one generation). Potency, µM (top dose mostly 28.7 µM), inactives show top-dose activity change, negative = inhibition, actives largely listed as inhibitors. P. falciparum luciferase growth in erythrocytes, 48 h. 310,000 compounds, 5.9% hits; further: on the % scale 0 is the no-effect control and ±100 the full control effect
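First compound was added to culture medium, then infected red cells at 0.1% parasitemia and 2% hematocrit (final). After incubation at 37 C under 5% CO2, luciferase detection reagent was dispensed and light output recorded.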
Vaccinia Venus = inhibitors of vaccinia virus (Venus reporter). Vaccinia virus Venus reporter expression, fluorescence. Potency, µM (highest dose often 36.5 µM), for the others: at the highest dose activity change, negative = inhibition, most hits filed as inhibitors. 330,000 compounds, 0.46% hits; calls by dose curve; tested in A549 cells; further: on the % scale 0 is the no-effect control and ±100 the full control effect; nearly all actives have a fitted effect of over 30% in size
* = called active by the depositor; i = inactive; ? = inconclusive; . = not tested or not shown; [ ] = another dose, or the depositor's remark. Unless noted, the call rests on the fitted dose curve; in most records, active means well fitted inhibition curve with a large enough effect; inconclusive means small, poorly fitted or top-dose-only effect, or another doubt; inactive means no such curve, though single readings can be large or run the other way. Potency means the concentration at half of the fitted maximal effect.

SMILES	VACV mCherry inh	HCV inh	NS1 inh	Pf growth 96h	Pf growth 48h	Vaccinia Venus
Cc1ccccc1C(=O)N1CCN(c2ccc(NC(=O)c3ccc4c(c3)OCCO4)cc2)CC1	?	8.91µM*	-12.6%	?	?	-23.7%
COc1cccc(N2CCN(C(=O)CC(NC(=O)c3ccccc3)c3ccccc3)CC2)c1 (configuration not stated)	-20.2%	-3.7%	.	?	?	-9.0%
CC(/C=C/c1ccccc1)=N\NC(=O)c1cc(C)nc2ccccc12	-1.9%[7.34 µM]	-10.4%	-1.4%	-3.4%	-0.6%	-6.2%[7.34 µM]
CC(=O)c1cccc(N(CC(=O)Nc2ccc(S(=O)(=O)N3CCCC3)cc2)S(C)(=O)=O)c1	?	-16.0%	-20.1%	-5.7%	-12.7%	-15.2%
CC(=O)NC(Cc1ccccc1C)C(=O)NC1CCN(C(=O)c2ccc(C)cc2)CC1 (configuration not stated)	.	4.4%	5.2%	?	15.2%	.
C=CCn1c(NC(=O)c2ccccc2)nc2ccccc21	.	?	-40.9%	11.7µM*	?	.
COc1ccc(C(C(=O)NC2CCCC2)N(C(=O)c2ccoc2C)c2cc(C)cc(C)c2)cc1 (configuration not stated)	-10.4%	-28.8%	-15.2%	?	-5.2%	-6.5%
Cc1ccc(C)c(N2CCN(C(=O)CN3CCSc4ccc(S(=O)(=O)N(C)C)cc43)CC2)c1	-18.6%	.	.	.	.	-12.0%
CCC(CC)COC(=O)C1=C(C)NC(=O)NC1c1ccc2c(c1)OCO2 (configuration not stated)	-0.2%	10µM*	29.7%	0.928µM*	29.0%	-8.8%
COc1ccc(C(=O)/C=C/c2cn(CC(O)CN3CCOCC3)c3ccccc23)cc1 (configuration not stated)	-18.0%	?	0.0%	5.22µM*	?	-26.6%
C/C(N)=C(/C#N)C(=O)CSc1nnc(Nc2cccc(C)c2C)s1	?	-20.7%	4.2%	17.3%	?	-16.1%
CCn1c2ccccc2c2cc(/C=N/NC(=O)c3cc(O)cc(O)c3)ccc21	-9.3%	?	-8.2%	15.4%	?	0.1%
N#C/C(=C\c1ccc(-c2ccccc2C(=O)O)o1)c1nc2ccccc2[nH]1	0.1%	-6.9%	3.3%	?	.	-9.8%
N/C(Cc1ccc(Cl)cc1)=N\OC(=O)c1ccccc1	-11.8%	-0.6%	-188.4%	10.4µM*	.	-18.9%
COc1ccc(OC)c(-n2c(SCC(N)=O)nnc2-c2c[nH]c3ccccc23)c1	6.2%	9.3%	-2.5%	5.22µM*	.	-1.9%
Cc1cnc(C(=O)Nc2ccccc2F)cn1	-11.7%[1.46 µM]	-11.9%	-4.0%	149.5%	.	-10.2%
Cc1csc(Nc2nc(N)c(C(=O)Nc3ccccc3)o2)n1	.	-27.8%	-4.0%	3.29µM*	4.7%[0.00184 µM]	.
O=C(COC(=O)c1ccc(CO)cc1)Nc1ccc2ccccc2c1	.	5.0%	.	18.6%	0.0%	.
COc1ccccc1NS(=O)(=O)c1cc(N/C(=N\S(=O)(=O)c2ccccc2)c2ccc(F)cc2)ccc1Cl	-4.3%	35.5µM*	-11.0%	13.1µM*	9.28µM*	-21.3%
COc1ccccc1-c1cccc([C@@H]2C[C@H]3[C@H](CON3C)CN2Cc2ccccc2)c1	i	8.91µM*	.	.	.	-16.9%
CN1CCC(C(=O)C(=O)O)C1=O (configuration not stated)	-12.8%	19.7%	.	.	.	-9.5%
CC1CCCC(NC(=O)NC(=O)CCl)C1C (configuration not stated)	.	?	-4.7%	10.4µM*	0.0329µM*	.
Cc1ccc(NC(=O)C2CCN(S(=O)(=O)c3ccc4c(c3)NC(=O)CO4)CC2)cc1	-11.3%	?	2.2%	13.1µM*	?	-19.9%
COc1ccc(CNC(=O)C(c2ccncc2)N(C(=O)Cc2cccs2)c2ccccc2)cc1 (configuration not stated)	i	-1.6%	4.2%	13.1µM*	6.2%	10.6%
Cc1cccc(C)c1NC(=O)CN1CCN(C/C=C/c2ccccc2)CC1	11.4%	.	.	.	.	-4.8%
SMILES	VACV mCherry inh	HCV inh	NS1 inh	Pf growth 96h	Pf growth 48h	Vaccinia Venus
CCC1(CC)Cc2ccccc2C(N)=C1C#N	.	13.8%	-7.7%	.	-5.0%	-12.6%
CCOCCCn1c(=S)[nH]c2cc(C(=O)NCc3ccc(F)cc3)ccc2c1=O	.	-20.4%	3.1%	-3.4%	11.4%	.
CC(=O)Oc1ccc(Nc2ccccc2)cc1	.	4.5%	.	-22.6%	-85.3%	.
COc1ccc(-c2n[nH]c3c2CN(C(=O)c2ccc(OC)c(OC)c2)CC3)cc1	.	-19.3%	3.1%	11.7µM*	?	.
COc1ccc(OC)c2sc(N3CCCCC3)nc12	.	12.6µM*	-19.4%	39.3%	30.4%	.
O=C(COC(=O)CNC(=O)C1CCCCC1)Nc1ccccc1Cl	.	.	.	-15.7%	19.3%	.
CC1CCCC(NC(=O)COC(=O)c2ccccc2[N+](=O)[O-])C1C (configuration not stated)	-13.7%	0.9%	.	22.1%	5.6%	-15.6%
Fc1cccc(F)c1-n1c(CN2CCCCC2)csc1=S	-23.0%	?	.	11.7µM*	?	-20.1%
C[C@@H]1CC=C[C@@H]2[C@H]1C(=O)N(Cc1ccccc1)[C@H]2c1cccc(Br)c1	-17.5%	27.2%	.	.	.	-7.3%
Cc1ccc(C(=O)NC(=S)Nc2ccc(NC(=O)c3cccs3)cc2)cc1[N+](=O)[O-]	-9.8%	-10.1%	11.4%	9.28µM*	-0.9%	-19.1%
CC(=NNC(=S)N1CC2CCC(CC2)C1)c1ccncn1	1.58µM*	0.316µM*	.	.	.	6.31µM*
CCN1C(=O)[C@@H]2[C@H](C1=O)[C@@H]1C(=O)Nc3ccccc3C(=O)N1[C@@H]2c1cccc(C)c1	i	12.8%	.	61.9%	3.1%	-0.1%
CC/C(=N/Nc1ccccc1C)c1cnnc(SC)n1	i	15.8%	-21.7%	2.33µM*	4.15µM*	1.1%
COc1ccccc1NS(=O)(=O)c1cc(NC(=O)C2CCCC2)ccc1N1CCOCC1	-3.3%	?	.	-48.9%	?	-9.7%
CN(C)CCN(C)Cc1c2ccccc2c(CN(C)CCN(C)C)c2ccccc12	-12.5%	3.98µM*	-36.4%	1.65µM*	6.57µM*	-26.8%
COc1cccc(CNc2nc3cc(-c4ccccc4C)sc3c(=O)n2C)c1	-14.0%	.	.	.	.	-12.3%
CC[C@@H]1CC=C[C@H]2[C@H]1C(=O)N(Cc1ccccc1)[C@H]2c1ccc2ccccc2c1	.	.	-58.0%	?	13.1µM*	.
CCOC(=O)c1sc2nccc(N(C)C)c2c1N=CNOCc1ccccc1	-26.9%	7.94µM*	-2.4%	?	.	-13.7%
COC(=O)c1c(NC(=O)COc2ccc(Cl)cc2)sc2c1CC(C)(C)NC2(C)C	i	11.2µM*	-8.8%	?	?	-9.0%
Cc1cc(C(F)(F)F)c(C#N)c(SCC(=O)NC(C)(C)C)n1	.	?	8.6%	?	-13.6%	.
Cc1nc2ccccc2c(=O)n1/N=C/c1ccc([N+](=O)[O-])o1	.	.	-56.2%	5.86µM*	13.1µM*	.
O=C(c1ccco1)N1CCN(c2ncccn2)CC1	i	4.2%	-1.2%	-10.5%	.	-7.5%
CCC(C(=O)NC1CCCC1)N(Cc1ccco1)C(=O)Cn1nnc(-c2ccc(C)cc2)n1 (configuration not stated)	i	?	-32.7%	9.28µM*	?	-12.9%
COc1ccccc1NS(=O)(=O)c1cccc(C(=O)N/N=C/c2cn(-c3ccccc3)nc2-c2ccccc2)c1	?	?	?	2.94µM*	2.08µM*	-14.1%
